Reference: PubChem BioAssay AID1159580 (chemical genetic matrix, 2015)
Where “and” joins values, the source holds several entries; their conditions need not be identical. Identical values can stand only once. Screen size: about 5,500 compounds; about 2,000 (36%) were called active. About 18% were inconclusive and are not listed. Cut-off read from the data, not from the text of the source: active = normalized growth mostly below about 0.91 (no sharp cut-off); inconclusive = no clear call, values can overlap the other calls; inactive = mostly above about 0.92. This is one part of the list.

Assay: chemical genetic growth profiling, strain panel (AID 1159580);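 note: tested at 20 µM; growth read once vehicle control cultures reached saturation at 30 °C; 1 = growth at the plate median or of vehicle wells; lower values mean less growth of the strain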
Settings: growth OD

Measured: normalized growth

CCCNC(C)C(=O)Nc1ccccc1C (stereo unspecified)
inactive: S. cerevisiae deletion strains, locus YJR066W, strain TOR1, active compounds read low 0.979 | S. cerevisiae deletion strains, locus YJR075W, strain HOC1, active compounds read low 1.01 | S. cerevisiae deletion strains, locus YKL009W, strain mrt4, active compounds read low 1 | S. cerevisiae deletion strains, locus YKL068W, active compounds read low 0.99 | S. cerevisiae deletion strains, locus YKL085W, strain MDH1 (second series), active compounds read low 1 | S. cerevisiae deletion strains, locus YKL085W, strain MDH1, active compounds read low 1 | S. cerevisiae deletion strains, locus YKL160W, strain elf1, active compounds read low 1.01 | S. cerevisiae deletion strains, locus YKL190W, strain CNB1, active compounds read low 1 | S. cerevisiae deletion strains, locus YKR001C, strain vps1, active compounds read low 1 | S. cerevisiae deletion strains, locus YKR026C, strain gcn3, active compounds read low 1 | S. cerevisiae deletion strains, locus YKR091W, strain srl3, active compounds read low 1 | S. cerevisiae deletion strains, locus YLL001W, strain dnm1, active compounds read low 1.01 | S. cerevisiae deletion strains, locus YLL026W, active compounds read low 1.01 | S. cerevisiae deletion strains, locus YLL041C, strain sdh2, active compounds read low 0.997 | S. cerevisiae deletion strains, locus YLR027C, strain aat2, active compounds read low 1.01 | S. cerevisiae deletion strains, locus YLR039C, strain RIC1, active compounds read low 1.03 | S. cerevisiae deletion strains, locus YLR058C, strain SHM2, active compounds read low 1.01 | S. cerevisiae deletion strains, locus YLR102C, strain apc9, active compounds read low 0.989 | S. cerevisiae deletion strains, locus YLR113W, strain HOG1, active compounds read low 1.09 | S. cerevisiae deletion strains, locus YLR221C, strain rsa3, active compounds read low 0.988 | S. cerevisiae deletion strains, locus YLR258W, strain gsy2, active compounds read low 0.999 | S. cerevisiae deletion strains, locus YLR262C, strain YPT6 (second series), active compounds read low 1.02 | S. cerevisiae deletion strains, locus YLR262C, strain YPT6, active compounds read low 1.07 | S. cerevisiae deletion strains, locus YLR268W, strain sec22, active compounds read low 0.989 | S. cerevisiae deletion strains, locus YLR320W, strain mms22, active compounds read low 1.01 | S. cerevisiae deletion strains, locus YLR330W, strain CHS5, active compounds read low 1.01 | S. cerevisiae deletion strains, locus YLR342W, strain FKS1 (second series), active compounds read low 0.996 | S. cerevisiae deletion strains, locus YLR342W, strain FKS1, active compounds read low 1.01 | S. cerevisiae deletion strains, locus YLR357W, strain rsc2, active compounds read low 0.981 | S. cerevisiae deletion strains, locus YLR370C, strain arc18, active compounds read low 1.01 | S. cerevisiae deletion strains, locus YLR371W, strain rom2, active compounds read low 0.983 | S. cerevisiae deletion strains, locus YLR384C, strain iki3, active compounds read low 1.01 | S. cerevisiae deletion strains, locus YLR418C, strain cdc73, active compounds read low 0.967 | S. cerevisiae deletion strains, locus YML016C, strain PPZ1, active compounds read low 1.01 | S. cerevisiae deletion strains, locus YML032C, strain rad52, active compounds read low 0.987 | S. cerevisiae deletion strains, locus YML120C, strain ndi1, active compounds read low 1 | S. cerevisiae deletion strains, locus YML124C, strain tub3, active compounds read low 0.989 | S. cerevisiae deletion strains, locus YMR058W, strain fet3, active compounds read low 1 | S. cerevisiae deletion strains, locus YMR078C, strain ctf18, active compounds read low 0.993 | S. cerevisiae deletion strains, locus YMR125W, strain sto1, active compounds read low 1.02 | S. cerevisiae deletion strains, locus YMR129W, active compounds read low 1 | S. cerevisiae deletion strains, locus YMR205C, strain PFK2, active compounds read low 1 | S. cerevisiae deletion strains, locus YMR223W, strain ubp8, active compounds read low 0.972 | S. cerevisiae deletion strains, locus YMR231W, strain pep5, active compounds read low 1.01 | S. cerevisiae deletion strains, locus YMR263W, strain SAP30, active compounds read low 1 | S. cerevisiae deletion strains, locus YMR307W, strain GAS1, active compounds read low 0.949 | S. cerevisiae deletion strains, locus YNL067W, strain RPL9B, active compounds read low 1.02 | S. cerevisiae deletion strains, locus YNL071W, strain lat1, active compounds read low 1 | S. cerevisiae deletion strains, locus YNL153C, strain GIM3, active compounds read low 0.963 | S. cerevisiae deletion strains, locus YNL175C, strain NOP13, active compounds read low 1.01 | S. cerevisiae deletion strains, locus YNL183C, strain NPR1, active compounds read low 1 | S. cerevisiae deletion strains, locus YNL197C, strain WHI3, active compounds read low 1.04 | S. cerevisiae deletion strains, locus YNL209W, strain ssb2, active compounds read low 1 | S. cerevisiae deletion strains, locus YNL224C, strain SQS1, active compounds read low 0.989 | S. cerevisiae deletion strains, locus YNL233W, strain BNI4, active compounds read low 1.03 | S. cerevisiae deletion strains, locus YNL248C, strain rpa49, active compounds read low 1.01 | S. cerevisiae deletion strains, locus YNL250W, strain rad50, active compounds read low 0.983 | S. cerevisiae deletion strains, locus YNL271C, strain bni1, active compounds read low 0.996 | S. cerevisiae deletion strains, locus YNL298W, strain CLA4, active compounds read low 0.985 | S. cerevisiae deletion strains, locus YNL307C, strain MCK1, active compounds read low 0.998 | S. cerevisiae deletion strains, locus YNL322C, strain KRE1 (second series), active compounds read low 1 | S. cerevisiae deletion strains, locus YNL322C, strain KRE1, active compounds read low 1 and 1.02 | S. cerevisiae deletion strains, locus YNR049C, strain mso1, active compounds read low 1.01 | S. cerevisiae deletion strains, locus YNR052C, strain pop2, active compounds read low 0.998 | S. cerevisiae deletion strains, locus YOL006C, strain TOP1, active compounds read low 1.04 | S. cerevisiae deletion strains, locus YOL012C, strain htz1 0.66 | S. cerevisiae deletion strains, locus YOL147C, strain pex11, active compounds read low 0.979 | S. cerevisiae deletion strains, locus YOR001W, strain rrp6, active compounds read low 0.994 | S. cerevisiae deletion strains, locus YOR061W, strain CKA2, active compounds read low 1.02 | S. cerevisiae deletion strains, locus YOR069W, strain VPS5, active compounds read low 1 | S. cerevisiae deletion strains, locus YOR070C, strain gyp1, active compounds read low 1 | S. cerevisiae deletion strains, locus YOR080W, strain dia2, active compounds read low 0.999 | S. cerevisiae deletion strains, locus YOR083W, strain WHI5 (second series), active compounds read low 1.01 | S. cerevisiae deletion strains, locus YOR083W, strain WHI5, active compounds read low 1 | S. cerevisiae deletion strains, locus YOR106W, strain vam3, active compounds read low 1 | S. cerevisiae deletion strains, locus YOR136W, strain idh2, active compounds read low 0.992 | S. cerevisiae deletion strains, locus YOR144C, strain elg1, active compounds read low 0.977 | S. cerevisiae deletion strains, locus YOR184W, strain ser1, active compounds read low 0.968 | S. cerevisiae deletion strains, locus YOR231W, strain MKK1, active compounds read low 1.09 | S. cerevisiae deletion strains, locus YOR265W, strain rbl2, active compounds read low 1.01 | S. cerevisiae deletion strains, locus YOR270C, strain vph1, active compounds read low 0.987 | S. cerevisiae deletion strains, locus YOR290C, strain snf2, active compounds read low 0.992 | S. cerevisiae deletion strains, locus YOR316C, strain cot1, active compounds read low 0.998 | S. cerevisiae deletion strains, locus YPL051W, strain arl3, active compounds read low 1 | S. cerevisiae deletion strains, locus YPL055C, strain LGE1, active compounds read low 1 | S. cerevisiae deletion strains, locus YPL078C, strain atp4, active compounds read low 0.999 | S. cerevisiae deletion strains, locus YPL106C, strain sse1, active compounds read low 0.989 | S. cerevisiae deletion strains, locus YPL240C, strain hsp82, active compounds read low 1.01 | S. cerevisiae deletion strains, locus YPL241C, strain CIN2, active compounds read low 1.01 | S. cerevisiae deletion strains, locus YPL256C, strain CLN2, active compounds read low 1.09 | S. cerevisiae deletion strains, locus YPR119W, strain clb2, active compounds read low 0.99 | S. cerevisiae deletion strains, locus YPR141C, strain kar3, active compounds read low 0.984 | S. cerevisiae deletion strains, locus YPR163C, strain tif3, active compounds read low 0.99 | S. cerevisiae deletion strains, locus YPR167C, strain met16, active compounds read low 0.994 | S. cerevisiae deletion strains, strain wtn01, active compounds read low 0.993 | S. cerevisiae strains, strain wild type, active compounds read low 1.01
